HEK cytotox – Cytotoxic Profiling in HEK 293 Cell Line of Diverse Libraries Using Quantitative High-Throughput Screening; AID 1345083, 2018; HEK 293 viability, ATP luminescence (CellTiter-Glo), 48-72 h; 6.6% of 94,000 active; Potency, µM (top dose mostly 115 µM), inactives show at the top dose activity change, negative = cytotoxicity, usual class: inhibitors; further: on the % scale 0 is the no-effect control and ±100 the full control effect; nearly all actives have a fitted effect of over 60% in size
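Cells seeded first (HEK 293, 250 cells/well), then compound added by pintool. Incubation ran 48 or 72 hr at 37 degree Celsius. CellTiter-Glo was added and luminescence imaged after 10 min at room temperature.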
FLuc inh-1 – Firefly luciferase inhibition profiling of diverse chemical library using quantitative high-throughput screening. Luciferin 4-monooxygenase (Photinus pyralis), P08659. purified P. pyralis luciferase, luminescence, biochemical. Potency, µM (top dose mostly 115 µM), actives largely listed as inhibitors. 2.5% of 76,000 active; further: on the % scale 0 is the no-effect control and ±100 the full control effect; nearly all actives have a fitted effect of over 65% in size
Target sequence (P08659 whole entry, looked up): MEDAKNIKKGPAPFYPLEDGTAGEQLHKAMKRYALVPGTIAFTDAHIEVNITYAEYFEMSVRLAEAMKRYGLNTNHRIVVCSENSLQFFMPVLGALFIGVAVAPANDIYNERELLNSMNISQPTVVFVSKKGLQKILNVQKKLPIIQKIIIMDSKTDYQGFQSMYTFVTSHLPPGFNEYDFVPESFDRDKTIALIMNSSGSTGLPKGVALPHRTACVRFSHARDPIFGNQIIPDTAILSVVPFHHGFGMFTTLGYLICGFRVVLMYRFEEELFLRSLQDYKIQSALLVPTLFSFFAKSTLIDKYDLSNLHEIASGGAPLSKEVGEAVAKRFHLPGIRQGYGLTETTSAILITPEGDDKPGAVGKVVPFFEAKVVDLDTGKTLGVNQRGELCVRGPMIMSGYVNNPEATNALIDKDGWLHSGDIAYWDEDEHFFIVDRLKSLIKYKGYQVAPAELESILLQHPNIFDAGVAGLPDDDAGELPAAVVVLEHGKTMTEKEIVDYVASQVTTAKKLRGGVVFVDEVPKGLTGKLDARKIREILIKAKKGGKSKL
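Purified P. pyralis luciferase (10nM final) in 50mM Tris acetate pH 7.5, 10mM Mg acetate, 0.01% Tween-20, 0.05% BSA with 10uM D-luciferin and 10uM ATP. Compounds titrated qHTS. Luminescence imaged on CCD.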
3T3 cytotox – Cytotoxic Profiling in NIH 3T3 Cell Line of Diverse Libraries Using Quantitative High-Throughput Screening; NIH 3T3 viability, CellTiter-Glo ATP luminescence, 48-72 h; Potency, µM (titrated, usually from 96.7 µM), without a hit: at the highest dose activity change, negative = cytotoxicity, most hits filed as inhibitors; 4.3% of 94,000 active; further: on the % scale 0 is the no-effect control and ±100 the full control effect; nearly all actives have a fitted effect of over 55% in size
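Mouse fibroblast NIH 3T3 cells, 400 per well, received compound via pintool and were incubated for 48 or 72 hr prior to CellTiter-Glo ATP luminescence measurement.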
SNCA viab count – GF-AFC viability counterscreen for inhibitors of alpha-synuclein gene (SNCA) expression; 0.12% of 150,000 active; HEK-293-SNCA-luc viability, GF-AFC fluorescence, 24 h; Potency, µM (top dose mostly 57.1 µM), inactives show at the highest dose activity change, negative = cytotoxicity, actives largely listed as cytotoxic; AID 1671193, 2021;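 further: 0% = DMSO-treated cells and -100% = medium-only wells without cells; nearly all actives have a fitted effect of over 30% in size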
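Cytotoxicity counterscreen: after 24 h compound treatment of genome-edited SNCA-luciferase HEK-293 cells, live-cell protease substrate GF-AFC read by fluorescence after 30 min; activity scaled between DMSO (0%) and medium-only (-100%), curves Hill-fitted.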
SNCA expr inh – Primary qHTS assay for inhibitors of alpha-synuclein gene (SNCA) expression | HEK-293 SNCA-luciferase knock-in, luminescence, 24 h | Potency, µM (top dose mostly 57.2 µM), for the others: at the top dose activity change, negative = inhibition, actives largely listed as inhibitors | 0.17% of 140,000 active;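 further: plate controls were DMSO cells for no effect and cell-free wells for full effect; nearly all actives have a fitted effect of over 45% in size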
hNpr1 antagonist – Natriuretic polypeptide receptor (hNpr1) antagonism - Primary qHTS. Potency, µM (doses to about 46.3 µM), for the others: top-dose activity change, negative = inhibition, hits mostly inhibitors. Atrial natriuretic peptide receptor 1 (Homo sapiens), P16066. HEK293 hNpr1 GloSensor cGMP, ANP-stimulated luminescence. 1.6% of 76,000 active; calls by dose curve; further: on the % scale 0 is the no-effect control and ±100 the full control effect; nearly all actives have a fitted effect of over 60% in size
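HEK293 cells stably expressing human Npr1 and cGMP GloSensor pGS-40F, loaded 2 h with 2% GloSensor reagent, given compound 30 min at room temperature. Luminescence read before and 20 min after 0.1 nM hNppA.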
FLuc SDR no ATP – Firefly luciferase (FLuc-C-HiBiT) SDR gain of signal screen - without ATP; Potency, µM (highest dose often 32.7 µM), for inactives: top-dose activation (signal gain), actives largely listed as activators; 7.8% of 1,300 active; AID 1963318, 2024; shares compounds with FLuc inh-1; Purified FLuc-C-HiBiT, Nano-Glo HiBiT luminescence, no ATP; further: nearly all actives have a fitted effect of over 55% in size
FLuc SDR ATP – Firefly luciferase (FLuc-C-HiBiT) SDR gain of signal screen - plus ATP. 8.7% of 1,300 active. purified FLuc-C-HiBiT + ATP, HiBiT complementation luminescence. AID 1963319, 2024. shares compounds with FLuc inh-1. Potency, µM (series often up to 32.7 µM), for the others: top-dose activation (gain of signal), hits mostly activators;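 further: signal reports ligand binding via conformational change of the enzyme rather than luciferase catalysis; % of control where 0% means no effect; nearly all actives have a fitted effect of over 55% in size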
FLuc inh-2 – Firefly luciferase (FLuc-C-HiBiT) enzymatic inhibition screen - Functional assay. shares compounds with FLuc inh-1. purified FLuc-C-HiBiT enzyme, luciferin luminescence. Potency, µM (titrated, usually from 32.7 µM), for inactives: top-dose activity change, negative = inhibition, most hits filed as inhibitors. 42% of 1,300 active. AID 1963320, 2024; further: on the % scale 0 is the no-effect control and ±100 the full control effect; nearly all actives have a fitted effect of over 70% in size
* = called active by the depositor; i = inactive; ? = inconclusive; · = not tested or not shown; ! = a repeat was not active; [ ] = another dose, or the depositor's remark. Compounds with a hit are over-represented: about 7.4% of the library has one in this group of screens. Unless noted, the call rests on the fitted dose curve; in most records, active means well fitted curve in the direction sought with a large enough effect; inconclusive means small, poorly fitted or top-dose-only effect, or another doubt; inactive means no such curve, though single readings can be large; an effect the other way counts as inactive or inconclusive. Potency means the concentration at half of the fitted maximal effect.

SMILES	HEK cytotox	FLuc inh-1	3T3 cytotox	SNCA viab count	SNCA expr inh	hNpr1 antagonist	FLuc SDR no ATP	FLuc SDR ATP	FLuc inh-2
CC(CNC(=O)C1CCN(C(=O)c2ncn3c2COC(c2ccccc2)C3)CC1)c1ccccc1 (stereo not given)	-16%	3.5µM*	-21%	16%	65%	-14%	11%	1.6µM*	2.5µM*
C[C@@H]1CN(c2cnc3ccccc3n2)CC[C@@]1(O)C1CCC1	?	4µM*	?	-2%	14%	?	22%	17%	?
Cc1ccc2nc(-c3ccc(NC(=O)COc4ccccc4)cc3)sc2c1	·	·	·	4%	-61%	·	26%	19%	6.2µM*
CCCOCCNC(=O)c1c(C)noc1-c1ccc(OC)cc1	?	i	-26%	2%	-11%	-9%	·	·	·
COc1cccc(-c2ncc3c(n2)OCCN(Cc2ccccc2)C3=O)c1	?	2.8µM*	?	-2%[87.6 µM]	14%[87.6 µM]	?	24%[49.3 µM]	?	?
CC1(C)[C@H](Cc2cc(CN3CCOCC3)on2)C[C@@H]1N(Cc1ccco1)Cc1ccco1	?	i	?	4%	0%	-28%	·	·	·
O=C(Nc1ccccc1C(=O)O)c1ccccc1	·	·	·	·	·	·	18%	10%	?
COc1cc(NC(=O)c2ccc(-c3ncn[nH]3)cc2)ccc1NC(=O)C(C)(C)C	25µM*	11µM*	?	-9%	12%	-14%	18%	12%	?
COc1ccc(NC(=O)N2CCc3c(C(=O)N(C)Cc4ccco4)cccc32)cc1	?	4µM*	-27%	4%	?	?	?	2.5µM*	1.8µM*
CN1CCN(c2cc(=O)c3ccnc(-c4ccc([S+](C)(=O)[O-])cc4)c3o2)CC1	i	i	?	4%[87.6 µM]	0%[87.6 µM]	1%[70.6 µM]	·	·	·
Cc1ccc2oc([C@H]3CCN(Cc4cccs4)C3)nc2c1	100µM*	10µM*	?	0%[87.6 µM]	18%[87.6 µM]	-23%[70.6 µM]	18%[49.3 µM]	16%[49.3 µM]	?
NC(=O)C1CCN(c2ncnc3c2cnn3-c2cccc(Cl)c2)CC1	·	·	·	7%	41%	·	17%	12%	-18%
O=C(Nc1ccccc1)N1Cc2[nH]cnc2C[C@H]1c1nc(-c2ccc3ccccc3c2)no1	-3%	i	-10%	-12%	15%	0%	·	·	·
COc1cccc(C(=O)NCCn2ccn3nc(-c4ccc(C)c(C)c4)cc3c2=O)c1OC	?	5.6µM*	-23%	-7%	50%	-12%	23%	17%	7.9µM*
Cc1nn(-c2ccc(C(C)C)cc2)c(C)c1[C@@H]1C=C[C@@H](NC(=O)Nc2ccc(Cl)cc2)C1	?	i	?	-9%	120%	-19%	·	·	·
COCC(=O)NC[C@@H]1C=C(C)[C@H](Cc2nc3ccccc3[nH]2)C[C@H]1C(C)C	?	i	?	?	?	-22%[70.6 µM]	·	·	·
CN1c2cc(C(=O)Nc3ccc4c(c3)OCCO4)ccc2C(=O)N2CCCC21 (stereo not given)	-27%	14µM*	?	-19%[12.5 µM]	43%	-12%	28%	?	7.9µM*
O=C1c2cnc(-c3ccc(F)cc3)nc2OCCN1CC1CC1	·	·	·	·	·	·	?	?	14µM*
O=C(NCc1ccc(F)cc1Cl)C1CCN(C(=O)c2ncn3c2COC(c2ccccc2)C3)CC1 (stereo not given)	-2%	13µM*	i	3%	47%	-12%	13%	?	?
Cc1ccc(Cl)cc1-n1nnc(-c2nsc(NC(=O)c3ccccc3Cl)n2)c1C	·	·	·	-8%	24%	·	11%	9%	-6%
COc1cccc(CN2CCNc3cc(Nc4cccnc4)ncc3C2)c1	?	11µM*	?	-25%[87.6 µM]	19%[87.6 µM]	0%[70.6 µM]	32%[49.3 µM]	15%[49.3 µM]	?
O=C(Nc1ccc(F)cc1)C1CCN(C(=O)c2ncn3c2COC(c2ccccc2)C3)CC1 (stereo not given)	-30%	1.6µM*	-31%	2%	79%	?	9%	1.1µM*	1.8µM*
O=C1CCCN1CC1CCN(C(=O)c2ccc(N3CC[C@@H](O)C3)nc2)CC1	-6%	i	2%	1%	14%	10%	·	·	·
O=C1NC2(CCCN(C(=O)c3ccccc3)C2)COc2ccccc21 (stereo not given)	?	i	?	-8%	32%	1%	·	·	·
CN(C1CCc2ccccc2C1)[S+](=O)([O-])c1cccs1 (stereo not given)	?	i	?	12%[87.6 µM]	25%[87.6 µM]	3%[70.6 µM]	12%[49.3 µM]	6%[49.3 µM]	-9%[49.3 µM]
COc1cccc(-c2cc(C3CCN(C(=O)Nc4ccc(F)cc4)CC3)[nH]n2)c1	?	i	?	6%	-11%	1%	·	·	·
COc1ccc(CN(C(=O)c2cc3ccccc3oc2=O)C2CCS(=O)(=O)C2)cc1OC (stereo not given)	·	·	·	-2%	111%	·	20%	?	-17%
O=C1NCCCCCCN(Cc2ccncc2)[C@@H]2CN(C(=O)Nc3ccc4c(c3)OCCO4)CC[C@H]12	-21%	11µM*	?	-26%	83%	-3%	20%	17%	?
COCCNC(=O)c1cn2cc(-c3cccc(Cl)c3)n(CC=C(C)C)c(=O)c2n1	?	i	?	6%	-7%	1%	·	·	·
